Assay [1] is described as follows: qHTS assay to identify small molecule antagonists of the estrogen receptor alpha (ER-alpha) signaling pathway using the BG1 cell line in the presence of 0.1 nM 17-beta-estradiol - cell viability counter screen (AID 1259241). Also: nearly all actives have a fitted effect of over 40% in size. Also: potency is read from the fitted curve at half-maximal effect. In short, it runs like this: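 Cells were plated and left 24 hr, compounds in DMSO were pinned in, 17beta-estradiol was added to 0.1 nM final, and after 22 hr CellTiter-Fluor reagent was added for 30 min before fluorescence was read.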

Assay [2] in a line: qHTS assay to identify small molecule antagonists of the androgen receptor (AR) signaling pathway using the MDA cell line in the presence of 0.5 nM R1881 - cell viability counter screen (AID 1259242). Also: nearly all actives have a fitted effect of over 45% in size. Also: potency is read from the fitted curve at half-maximal effect. In short, it runs like this: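 Live-cell protease fluorescence, CellTiter-Fluor, 30 min at 37C. Cells: MDA-kb2, 3,000/well, preincubated 5 hr. Compounds plus 0.5 nM R1881 final, 16 hr, 37C, 0% CO2.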
For orientation: Quantitative high-throughput screening tests each substance at several concentrations.

Assay [3] has as its target Estrogen receptor (Homo sapiens) (UniProt P03372). In words: qHTS assay to identify small molecule antagonists of the estrogen receptor alpha (ER-alpha) signaling pathway using the BG1 cell line in the presence of 0.1 nM 17-beta-estradiol (AID 1259244). Also: nearly all actives have a fitted effect of over 50% in size. Also: potency is read from the fitted curve at half-maximal effect. Put shortly: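 Luminescence after ONE-Glo (30 min, room temperature) measured ERE-luciferase activity in VM7Luc4E2 cells treated 22 h with compound and 0.1 nM final 17beta-estradiol as stimulator.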

A short description of assay [4]: qHTS assay to identify small molecule HDAC inhibitors (AID 1259364).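 Also: wild-type HCT-116 cells with endogenous class I/II HDAC activity; top concentration of the series differs between compounds; nearly all actives have a fitted effect of over 45% in size.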 Put shortly:
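HCT-116 (wild type), 1,500 cells/well, overnight; compound 2 hr 37C 5% CO2; HDAC-Glo I/II reagent 30 min RT; luminescence readout.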

Assay [5] can be described thus: qHTS assay to identify small molecule HDAC inhibitors - cell viability counter screen (AID 1259365). Also: series mostly up to about 92 µM; nearly all actives have a fitted effect of over 50% in size. Put shortly:
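Counter screen in wild-type HCT-116 cells: compounds dissolved in DMSO are pin-transferred onto overnight-plated cells and left 2hr at 37C. ATP-based CellTiter-Glo luminescence then measures viable cells.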

The nature of assay [6]: qHTS assay to identify small molecule agonists of the sonic hedgehog signaling (Shh) pathway - cell viability counter screen (AID 1259366). Also: nearly all actives have a fitted effect of over 50% in size. Also: potency is read from the fitted curve at half-maximal effect. Put shortly:
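Cells are plated at 2,000 per well and left 4hr at 37C, 5% CO2 before compound addition. After 23hr of treatment, CellTiter-Fluor reagent is added for 1hr at 37C and fluorescence is measured.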

Assay [7] is described as follows: qHTS assay to identify small molecule antagonists of the sonic hedgehog signaling (Shh) pathway - cell viability counter screen (AID 1259367). Also: nearly all actives have a fitted effect of over 55% in size. Also: potency is read from the fitted curve at half-maximal effect. In short, it runs like this: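 Tox21 library chemicals were tested on a Gli1-Luc NIH/3T3 clone (2,000 cells/well) stimulated by conditioned medium; viability was quantified as fluorescence from CellTiter-Fluor reagent added at 23 hr.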

The nature of assay [8]: qHTS assay to identify small molecule agonists of the sonic hedgehog signaling (Shh) pathway (AID 1259368; calls by dose curve;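 also: NIH/3T3-derived 3T3Gli1-Luc cells carrying a stable Gli1-driven firefly luciferase reporter; series mostly up to about 92 µM; nearly all actives have a fitted effect of over 15% in size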). In short, it runs like this:
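Read-out: firefly luciferase luminescence from a Gli1 response element reporter stably integrated in NIH/3T3-derived 3T3Gli1-Luc cells, measured 30 min at room temperature after reagent addition. Compound exposure lasted 24 hr at 37 C, 5% CO2.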

The nature of assay [9]: qHTS assay to identify small molecule phospholipidosis (PLD) inducers (AID 1259344; active = well fitted curve in the direction sought with a large enough effect; an effect the other way counts as inactive or inconclusive). In short, it runs like this:
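Image-based: LipidTOX Red pit count/intensity per well and per cell; HepG2, 24 h compound at 37 C, PFA fixation, Hoechst counterstain.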

The structures appear in SMILES notation. Values joined by “and” are separate entries in the source; they are usually repeats but may differ in a detail not shown here. Equal values may be shown once. Unmarked numbers belong to inactive results. Inconclusive results are not listed. Active and inactive are the calls of the source. Unless noted, calls follow the shape of the dose curve; as a rule, active = well fitted curve in the direction sought with a large enough effect in the repeat runs; inconclusive = weak or mixed curves; inactive = no such curve, though single readings can be large; an effect the other way counts as inactive or inconclusive.
% is scaled to controls: 0 for no effect and ±100 for the full control effect.

Estrogen receptor (Homo sapiens), sequence (P03372 whole entry, looked up): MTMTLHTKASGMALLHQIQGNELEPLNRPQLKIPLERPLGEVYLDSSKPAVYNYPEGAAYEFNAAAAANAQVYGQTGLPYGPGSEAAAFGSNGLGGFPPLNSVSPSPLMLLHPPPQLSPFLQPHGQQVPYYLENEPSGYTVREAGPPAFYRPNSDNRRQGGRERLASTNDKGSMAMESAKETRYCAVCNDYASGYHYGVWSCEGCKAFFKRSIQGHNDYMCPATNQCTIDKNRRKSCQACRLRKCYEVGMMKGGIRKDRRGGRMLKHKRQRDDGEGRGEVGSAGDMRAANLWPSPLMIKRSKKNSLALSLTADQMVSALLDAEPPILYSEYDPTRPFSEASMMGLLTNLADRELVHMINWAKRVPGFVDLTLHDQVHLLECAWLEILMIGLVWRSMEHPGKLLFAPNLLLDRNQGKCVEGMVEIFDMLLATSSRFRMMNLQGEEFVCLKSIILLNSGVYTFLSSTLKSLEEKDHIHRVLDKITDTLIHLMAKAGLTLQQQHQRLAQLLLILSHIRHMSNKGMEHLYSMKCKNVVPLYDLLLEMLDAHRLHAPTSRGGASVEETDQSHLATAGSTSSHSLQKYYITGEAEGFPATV

For `CCCC1CCC(=O)CC1`, the Potency entry in assay [1], in [2], in [3], in [4], in [5] and in assay [6] was “inactive” in each case. In addition, the Potency entry in assay [7] and in [8] was “inactive” in each case.

Consider `[Cl][Pt-2]([Cl])([Cl])[Cl]`, for which the Potency entry in assay [1], in assay [2], in [3], in assay [4], in assay [5] and in assay [6] was “inactive” each time. For the same compound, the Potency result in [8] is “inactive”.

For the compound `[Cu+]`, the Potency result in [1], in [2], in assay [3], in [4], in assay [5] and in assay [6] was “inactive” each time. Also, the Potency result in assay [7] and in assay [8] was “inactive” each time.

As to `OC/C=C/CO`, the Potency result in [1], in assay [2], in [3], in assay [4], in assay [5] and in [6] was “inactive” each time. Moreover, the Potency result in assay [7] and in assay [8] was “inactive” each time.

With `O=[N+]([O-])c1cccc(C(F)(F)F)c1`, the Potency entry in [1], in assay [2], in assay [3], in assay [4], in assay [5] and in [6] was “inactive” in each case. In addition, in [8], the Potency result is “inactive”.

Consider `OC[C@@H](O)[C@@H](O)CO`, for which the Potency result in assay [1], in assay [2], in assay [3], in assay [4], in assay [5] and in assay [6] was “inactive” throughout. Also, the Potency entry in [7] and in assay [8] was “inactive” each time.

As for `CC(C)CCCCCOC(=O)CCS`, the Potency entry in [1], in [2], in [3], in assay [4], in assay [5] and in [6] was “inactive” each time. Besides, the Potency entry in assay [7] and in [8] was “inactive” each time.

Take `S=c1nccc[nH]1`: the Potency result in assay [1], in assay [2], in assay [3], in assay [4], in [5] and in assay [6] was “inactive” in each case. Also, the Potency result in [7] and in assay [8] was “inactive” in each case.

Consider `C=C(C)c1cccc(C(=C)C)c1`, for which the Potency result in [1], in [2], in assay [3], in assay [4], in assay [5] and in [6] was “inactive” each time. The Potency result in assay [7] and in [8] was “inactive” throughout.

As for `O=C1c2ccccc2C(=O)N1SC1CCCCC1`, the Potency result in assay [1], in assay [2], in assay [4], in [5], in assay [7] and in assay [8] was “inactive” in each case. The Potency in [3] was 61.1 µM (active); in assay [6], 30.6 µM (active).

On to `CC(C)(C)C1CCC(=O)CC1`, for which the Potency entry in assay [1], in assay [2], in assay [3], in assay [4], in assay [5] and in assay [6] was “inactive” throughout. Besides, the Potency result in [8] was “inactive”.

Consider `CCC(=O)OC(=O)CC`, for which the Potency entry in assay [1], in assay [2], in assay [3], in assay [4], in assay [5] and in assay [6] was “inactive” in each case. Also, the Potency entry in assay [7] and in assay [8] was “inactive” in each case.

Turning to `c1cnccn1`, the Potency result in [1], in [2], in assay [3], in assay [4], in [5] and in [6] was “inactive” each time. The Potency entry in [7] and in [8] was “inactive” throughout.

With `CCCCNS(=O)(=O)c1ccc(C)cc1`, the Potency entry in assay [1], in assay [2], in assay [3], in [4], in [5] and in assay [6] was “inactive” each time. In addition, the Potency entry in [7] and in assay [8] was “inactive” throughout.

With `Cc1c(C)c([N+](=O)[O-])c(C(C)(C)C)c([N+](=O)[O-])c1C`, the Potency entry in [1], in [2], in assay [3], in [4], in assay [5] and in [6] was “inactive” throughout. For the same compound, the Potency result in assay [7] and in [8] was “inactive” throughout.

As to `O=C(O)Cc1ccc2c(c1)C(=O)c1ccccc1CO2`, the Potency result in assay [1], in assay [2], in assay [3], in [4], in [5] and in assay [6] was “inactive” each time. In addition, the Potency entry in [8] is “inactive”.

Take `COc1cccc2c1C(=O)c1c(O)c3c(c(O)c1C2=O)C[C@@](O)(C(C)=O)C[C@@H]3O[C@H]1C[C@H](N)[C@H](O)[C@H](C)O1`: the Potency in [1] is 30.8 µM (active) and 13.3 µM (active); in [2], 48.9 µM (active); in assay [6] it was 615 nM (active) and 2.11 µM (active); in assay [7], 1.09 µM (active) and 1.88 µM (active). Also, in [9], the PLD induction is -3.33% [at 7.66 µM]. Besides, the Potency result in assay [4], in assay [5] and in assay [8] was “inactive” throughout.

As for `O=C(O)c1ccc2cc(C(=O)O)ccc2c1`, the Potency entry in assay [1], in assay [2], in assay [3], in assay [5], in [6] and in assay [7] was “inactive” each time. For the same compound, in assay [8], the Potency result was “inactive”.

As for `Cl[Si](Cl)(c1ccccc1)c1ccccc1`, the Potency result in [1], in assay [2], in [3], in assay [4], in assay [5] and in assay [7] was “inactive” in each case. Moreover, the Potency result in [8] is “inactive”.

As to `CC(C)(C)c1csc(-c2cc3cc(OCc4ccccc4CC(=O)O)ccc3o2)n1`, the Potency entry in [1], in assay [2], in assay [3], in assay [4], in assay [5] and in assay [7] was “inactive” in each case.

Regarding `C=Cc1cccc(C)c1`, the Potency entry in assay [1], in assay [2], in [3], in [4], in assay [5] and in assay [7] was “inactive” each time. For the same compound, the Potency entry in [8] was “inactive”.

Values taken from PubChem BioAssay (Tox21).
